The record followed here is PubChem BioAssay (NCATS).

Results filed as inconclusive are left out. Values without a mark were called inactive. Activity calls are given as the source filed them. Calls follow the shape of the dose curve; as a rule, active = well fitted curve in the direction sought with a large enough effect; inconclusive = small, poorly fitted or top-dose-only effect, or another doubt; inactive = no such curve, though single readings can be large; an effect the other way counts as inactive or inconclusive.

For assay [1], the target named is Rap guanine nucleotide exchange factor 3 (Homo sapiens) (UniProt O95398). Put plainly: Confirmatory qHTS for antagonist of cAMP-regulated guanine nucleotide exchange factor 3 (EPAC1) (AID 1645880). Also: nearly all actives have a fitted effect of over 55% in size. Also: potency is read from the fitted curve at half-maximal effect. In short, it runs like this:
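Nucleotide exchange uses 100 nM EPAC1, 250 nM RAP1B-BODIPY-GDP and 50 uM GDP, with compounds in a concentration-titration series. After 5 min at room temperature, fluorescence (480 nm ex/540 nm em) is read every 5 min for 30 min. Data are normalized to control ATA and DMSO.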
A general note: In qHTS, concentration-response curves come from the screen itself.

Assay [2] has the same target. Put plainly: Confirmatory qHTS for agonist of cAMP-regulated guanine nucleotide exchange factor 3 (EPAC1) (AID 1645881). Also: nearly all actives have a fitted effect of over 75% in size. Also: potency is read from the fitted curve at half-maximal effect.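 As to activation: EPAC1 catalysed release of BODIPY-GDP from Rap1B seen as fluorescence loss; 100% = effect of cAMP agonist control.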
The target in assay [3] is Rap guanine nucleotide exchange factor 4 (Homo sapiens) (UniProt Q8WZA2). The experiment in a line: Confirmatory qHTS for agonist of cAMP-regulated guanine nucleotide exchange factor 4 (EPAC2) (AID 1645884).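 Also: nucleotide exchange releases bodipy-GDP from Rap1 and this lowers its fluorescence; nearly all actives have a fitted effect of over 65% in size.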 Also: potency is read from the fitted curve at half-maximal effect. As to activation: % is scaled to controls: 0 for no effect and ±100 for the full control effect.
Sequence of Rap guanine nucleotide exchange factor 4 (Homo sapiens) (Q8WZA2 whole entry, looked up): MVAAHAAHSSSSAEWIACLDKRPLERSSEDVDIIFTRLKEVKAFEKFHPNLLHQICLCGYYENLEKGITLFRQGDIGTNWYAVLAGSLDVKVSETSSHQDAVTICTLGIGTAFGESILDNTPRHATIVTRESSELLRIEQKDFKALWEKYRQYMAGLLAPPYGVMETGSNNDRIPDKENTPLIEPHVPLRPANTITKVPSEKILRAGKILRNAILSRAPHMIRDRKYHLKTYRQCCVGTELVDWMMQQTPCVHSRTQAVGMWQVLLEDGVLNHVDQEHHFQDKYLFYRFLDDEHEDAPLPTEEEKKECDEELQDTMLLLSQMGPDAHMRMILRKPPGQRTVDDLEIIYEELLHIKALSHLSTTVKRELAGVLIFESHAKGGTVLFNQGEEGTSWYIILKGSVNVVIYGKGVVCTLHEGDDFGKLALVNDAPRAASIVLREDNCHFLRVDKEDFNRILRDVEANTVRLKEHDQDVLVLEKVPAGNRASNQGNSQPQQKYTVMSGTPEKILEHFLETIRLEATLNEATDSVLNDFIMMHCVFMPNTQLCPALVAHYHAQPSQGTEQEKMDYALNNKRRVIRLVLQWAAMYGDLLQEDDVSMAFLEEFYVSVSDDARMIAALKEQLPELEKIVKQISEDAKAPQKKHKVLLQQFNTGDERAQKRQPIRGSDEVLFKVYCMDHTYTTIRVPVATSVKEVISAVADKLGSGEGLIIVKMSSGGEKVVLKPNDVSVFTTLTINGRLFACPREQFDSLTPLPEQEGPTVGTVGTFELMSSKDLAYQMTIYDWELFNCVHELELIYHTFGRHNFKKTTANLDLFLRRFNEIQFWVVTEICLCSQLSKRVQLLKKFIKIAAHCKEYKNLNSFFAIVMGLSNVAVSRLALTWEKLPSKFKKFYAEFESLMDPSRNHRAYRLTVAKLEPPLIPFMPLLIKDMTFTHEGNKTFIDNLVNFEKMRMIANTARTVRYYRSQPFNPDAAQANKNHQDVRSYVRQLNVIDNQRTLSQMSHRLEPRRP
Assay [4] shares this target. The experiment in a line: Confirmatory qHTS for antagonist of cAMP-regulated guanine nucleotide exchange factor 4 (EPAC2) (AID 1645885). Also: nearly all actives have a fitted effect of over 25% in size. Also: potency is read from the fitted curve at half-maximal effect. As to activity change, negative = inhibition: % is scaled to controls: 0 for no effect and ±100 for the full control effect.
For assay [5], the target named is Rap guanine nucleotide exchange factor 3 (Homo sapiens) (UniProt O95398). The experiment in a line: Counterscreen qHTS for antagonist of cAMP-regulated guanine nucleotide exchange factor 3 (EPAC1) (AID 1645888).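 Also: fluorescence loss as bound BODIPY-GDP is released from Rap1B; % of control where 0% means no effect.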 In short, it runs like this:
(§1)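 Rap1B-BODIPY-GDP 250 nM + GDP 50 uM; cpds 7-pt, final 9.74 nM–152 uM (activator mode) or from 7.32 nM upwards (inhibitor mode); RT; FI 480/540 nm at 5 and 30 min, then ± cAMP, reread.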
In general terms: The purpose of a counterscreen is to sort out artefacts and off-target activity.

Assay [6] has the same target. Put plainly: Counterscreen qHTS for agonist of cAMP-regulated guanine nucleotide exchange factor 3 (EPAC1) (AID 1645889). Also: nearly all actives have a fitted effect of over 40% in size. Also: potency is read from the fitted curve at half-maximal effect. As to activation: % of control where 0% means no effect. In short, it runs like this:
as §1

Sequence of Rap guanine nucleotide exchange factor 3 (Homo sapiens) (O95398 whole entry, looked up): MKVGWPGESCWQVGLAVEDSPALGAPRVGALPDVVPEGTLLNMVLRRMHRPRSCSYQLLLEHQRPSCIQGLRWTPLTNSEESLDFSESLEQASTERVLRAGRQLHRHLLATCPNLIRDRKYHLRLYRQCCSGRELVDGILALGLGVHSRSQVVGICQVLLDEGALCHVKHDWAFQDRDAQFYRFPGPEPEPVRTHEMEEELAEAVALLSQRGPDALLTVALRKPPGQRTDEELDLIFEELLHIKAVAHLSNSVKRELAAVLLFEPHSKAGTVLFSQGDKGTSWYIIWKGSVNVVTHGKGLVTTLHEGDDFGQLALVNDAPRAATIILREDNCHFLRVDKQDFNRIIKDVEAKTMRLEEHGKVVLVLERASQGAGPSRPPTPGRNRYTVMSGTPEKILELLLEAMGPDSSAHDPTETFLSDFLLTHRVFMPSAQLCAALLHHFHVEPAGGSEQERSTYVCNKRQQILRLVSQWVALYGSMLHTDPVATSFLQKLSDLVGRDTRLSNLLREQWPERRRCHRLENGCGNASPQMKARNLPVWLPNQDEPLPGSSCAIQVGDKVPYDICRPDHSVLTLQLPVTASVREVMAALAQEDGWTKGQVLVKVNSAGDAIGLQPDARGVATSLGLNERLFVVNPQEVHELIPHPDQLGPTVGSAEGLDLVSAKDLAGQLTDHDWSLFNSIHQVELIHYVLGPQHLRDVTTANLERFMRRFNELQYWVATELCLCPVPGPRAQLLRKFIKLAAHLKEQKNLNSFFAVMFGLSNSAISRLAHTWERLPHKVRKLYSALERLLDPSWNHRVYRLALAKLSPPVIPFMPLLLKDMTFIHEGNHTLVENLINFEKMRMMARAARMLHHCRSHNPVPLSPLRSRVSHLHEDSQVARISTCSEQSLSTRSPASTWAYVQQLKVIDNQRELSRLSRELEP

For the compound `COC(=O)c1sc(-c2ccccc2)cc1NC(C)=O`, the Potency entry in assay [1], in assay [2] and in assay [4] was “inactive” throughout. Besides, the activation in assay [3] is 3.04% [at 17.1 µM, percent relative to cAMP agonist control]; in assay [6], 9.28% [at 30.8 µM]. For the same compound, the activity change, negative = inhibition in assay [5] is 7.63% [at 30.8 µM].

Turning to `CCc1nnc(NS(=O)(=O)c2ccc(NC(=S)NC(=O)/C=C/c3ccccc3)cc2)s1`, in assay [1], the Potency was 67.5 µM (active). For the same compound, the Potency entry in assay [2], in assay [3], in assay [4], in assay [5] and in assay [6] was “inactive” each time.

As to `Cc1ccc(S(=O)(=O)N2CCN(C(=O)CC(C)n3nc(C)c(Cl)c3C)CC2)cc1` (configuration not stated), the Potency result in assay [1], in assay [2] and in assay [4] was “inactive” in each case. For the same compound, the activation was 1.58% [at 17.1 µM, percent relative to cAMP agonist control] in assay [3] and 6.22% [at 30.8 µM] in assay [6]. The activity change, negative = inhibition in assay [5] was 13.5% [at 30.8 µM].

In the case of `Cc1cc2ccccn2c1C(=O)c1ccc(C#N)cc1`, the Potency result in assay [1], in assay [2], in assay [3], in assay [4], in assay [5] and in assay [6] was “inactive” throughout.

For `CCOC(=O)c1c(CC(C)C)csc1N`, the Potency result in assay [1], in assay [2], in assay [3], in assay [4], in assay [5] and in assay [6] was “inactive” throughout.

On to `COc1ccc(C(=O)NCCONC(=O)c2ccc(OC)cc2)cc1`, for which the Potency result in assay [1], in assay [2], in assay [3], in assay [4], in assay [5] and in assay [6] was “inactive” throughout.

As for `Clc1ccc(-c2cc3ccccc3nc2N2CCOCC2)cc1`, the Potency result in assay [1], in assay [2], in assay [3], in assay [4], in assay [5] and in assay [6] was “inactive” throughout.

For `O=C(CC[C@H]1O[C@@H](n2ccc(=O)[nH]c2=O)[C@H](O)[C@@H]1O)NCc1cccc2ccccc12`, the Potency result in assay [1], in assay [2], in assay [3], in assay [4], in assay [5] and in assay [6] was “inactive” throughout.

As for `O=C(NC1CCN(Cc2ccccc2)CC1)c1cn(-c2ccccc2)nc1-c1cccnc1`, the Potency result in assay [1], in assay [2], in assay [3], in assay [4], in assay [5] and in assay [6] was “inactive” in each case.

`COc1ccccc1N1CC(C(=O)Nc2cc(C(F)(F)F)ccc2N2CCCC2)CC1=O` (configuration not stated): the Potency entry in assay [1], in assay [2] and in assay [4] was “inactive” in each case. The activation was 9.01% [at 17.1 µM, percent relative to cAMP agonist control] in assay [3] and 9.96% [at 30.8 µM] in assay [6]. For the same compound, the activity change, negative = inhibition in assay [5] was -8.33% [at 30.8 µM].

On to `COc1ccc(/C=C(/NC(=O)c2ccccc2)C(=O)N/N=C/c2ccncc2)c(OC)c1`, for which the Potency entry in assay [1], in assay [2] and in assay [4] was “inactive” each time. For the same compound, the activation in assay [3] was 2.49% [at 17.1 µM, percent relative to cAMP agonist control]; in assay [6], 12.1% [at 30.8 µM]. Besides, the activity change, negative = inhibition in assay [5] is 28.5% [at 30.8 µM].

Consider `Cc1ccc2c(c1)c1c(c(=O)n(-c3cccc(Cl)c3)c(=O)n1C)n2C`, for which the Potency result in assay [1], in assay [2], in assay [3], in assay [4], in assay [5] and in assay [6] was “inactive” each time.

`O=C(O)CN1C(=O)/C(=C\c2cccc(OCc3ccc(Cl)cc3)c2)SC1=S`: the Potency in assay [1] is 75.7 µM (active). Also, the Potency entry in assay [2], in assay [3], in assay [4], in assay [5] and in assay [6] was “inactive” in each case.

As for `O=C(Nc1ccncc1)c1ccc2ncsc2c1`, the Potency entry in assay [1], in assay [2], in assay [3], in assay [4], in assay [5] and in assay [6] was “inactive” throughout.

Consider `COc1cc(/C=C2\SC(=O)N(c3ccccc3Cl)C2=O)cc([N+](=O)[O-])c1O`, for which the values for the Potency in assay [1] and in assay [4] were 47.8 µM (active) and 42.6 µM (active), respectively. The Potency result in assay [2], in assay [3], in assay [5] and in assay [6] was “inactive” throughout.

In the case of `CC1=NOC(=O)/C1=C\c1ccc(-c2ccc(Cl)cc2Cl)o1`, the Potency in assay [1] was 15.8 µM (active). In addition, the Potency entry in assay [2] and in assay [4] was “inactive” each time. In addition, the activation is -0.185% [at 17.1 µM, percent relative to cAMP agonist control] in assay [3] and 15.1% [at 30.8 µM] in assay [6]. The activity change, negative = inhibition in assay [5] is -37.2% [at 30.8 µM].

On to `CCCCN1C(=O)/C(=C/C=C2\Oc3ccccc3N2CC)SC1=S`, for which the Potency entry in assay [1], in assay [4] and in assay [5] was “inactive” each time. Moreover, the Potency in assay [2] is 112 µM (active); in assay [3], 100 µM (active); in assay [6] it was 1.78 µM (active).

Regarding `CN(C)S(=O)(=O)N1CCN(S(=O)(=O)N(C)C)CC1`, the Potency result in assay [1], in assay [2] and in assay [4] was “inactive” each time. For the same compound, the activation was 5.89% [at 17.1 µM, percent relative to cAMP agonist control] in assay [3] and 1.25% [at 30.8 µM] in assay [6]. The activity change, negative = inhibition in assay [5] is -14.8% [at 30.8 µM].

As for `Cc1cn2c(=O)cc(COc3ccc(C(C)(C)C)cc3)nc2s1`, the Potency entry in assay [1], in assay [2], in assay [3], in assay [4], in assay [5] and in assay [6] was “inactive” in each case.

Take `O=S(=O)(NCc1cn2ccsc2n1)c1cccs1`: the Potency result in assay [1], in assay [2] and in assay [4] was “inactive” in each case. Besides, the activation was 0% [at 17.1 µM, percent relative to cAMP agonist control] in assay [3] and 3.73% [at 30.8 µM] in assay [6]. Further, the activity change, negative = inhibition in assay [5] was -13.2% [at 30.8 µM].

Regarding `COc1cc2cncc(Cc3ccc(Cl)cc3)c2cc1OC`, the Potency entry in assay [1], in assay [2], in assay [3], in assay [4], in assay [5] and in assay [6] was “inactive” throughout.

With `O=C(c1ccc2c(c1)N(Cc1ccccc1)CCS2)N1CCCCC1`, the Potency entry in assay [1], in assay [2], in assay [3], in assay [4], in assay [5] and in assay [6] was “inactive” each time.
